A selection: hits, their analogues and other compounds. The true share with any hit is near 2.4%.
Pol kappa inh-1 = inhibitors of human DNA polymerase kappa. Q9UBT6. purified Pol kappa, fluorescent DNA synthesis assay, 10 min. Potency, µM (titrated, usually from 107 µM), usual class: inhibitors. 400,000 compounds, 0.53% hits
Target sequence (Q9UBT6 whole entry, looked up): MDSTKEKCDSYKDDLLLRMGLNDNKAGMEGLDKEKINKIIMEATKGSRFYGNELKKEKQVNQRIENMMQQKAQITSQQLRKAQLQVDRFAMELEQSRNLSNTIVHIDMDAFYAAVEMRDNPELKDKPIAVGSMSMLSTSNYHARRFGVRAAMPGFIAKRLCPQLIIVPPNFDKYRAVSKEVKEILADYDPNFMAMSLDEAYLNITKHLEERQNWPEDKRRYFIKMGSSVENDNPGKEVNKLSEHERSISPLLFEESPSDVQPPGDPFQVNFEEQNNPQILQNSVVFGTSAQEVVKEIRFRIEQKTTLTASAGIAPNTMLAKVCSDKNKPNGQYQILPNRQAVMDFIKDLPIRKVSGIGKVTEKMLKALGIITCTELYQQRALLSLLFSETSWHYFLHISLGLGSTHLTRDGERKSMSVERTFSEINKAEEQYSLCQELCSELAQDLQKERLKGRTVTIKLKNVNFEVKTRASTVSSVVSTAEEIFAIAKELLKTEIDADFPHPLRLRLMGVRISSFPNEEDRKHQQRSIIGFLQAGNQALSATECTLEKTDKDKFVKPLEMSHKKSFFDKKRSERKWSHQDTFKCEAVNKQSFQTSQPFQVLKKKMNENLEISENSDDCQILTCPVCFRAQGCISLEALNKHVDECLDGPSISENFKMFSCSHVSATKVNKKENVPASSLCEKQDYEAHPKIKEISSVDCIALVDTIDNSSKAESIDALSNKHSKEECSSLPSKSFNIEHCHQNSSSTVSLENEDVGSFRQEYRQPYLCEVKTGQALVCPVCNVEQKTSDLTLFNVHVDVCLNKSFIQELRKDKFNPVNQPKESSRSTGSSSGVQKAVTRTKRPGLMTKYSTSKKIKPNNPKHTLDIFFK
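Kinetic fluorescence screen: compound preincubated 15 min RT with 10 nM enzyme; 50 nM substrate (final) initiates; reads at 0/10 min.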
Pol beta inh = DNA polymerase beta (human) inhibition. AID 485314. Pol beta primer extension/strand displacement, fluorescence kinetic. Potency, µM (top dose mostly 114 µM), hits mostly inhibitors. 340,000 compounds, 1.3% hits
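Enzyme-only controls used 10 nM Pol beta; buffer lacking enzyme served as negative control. Compound preincubated 15 min, then 50 nM substrate added; 0 and 10 min reads at room temperature.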
Pol eta inh-1 = blocks human DNA polymerase eta activity; recombinant Pol eta, fluorescent DNA replication assay; Potency, µM (series often up to 114 µM), actives largely listed as inhibitors; 390,000 compounds, 1.2% hits; Q9Y253
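Pol eta (10 nM) was preincubated with compounds for 15 min at room temperature, after which fluorescent replication substrate (50 nM final) was added to start the reaction. Fluorescence was read kinetically at 0 and 10 min.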
POLI inh = DNA polymerase iota (human) inhibition; 390,000 compounds, 1% hits; Potency, µM (highest dose often 115 µM), most hits filed as inhibitors; Pol iota fluorescent replication assay, 10 min; AID 588590; Q9UNA4
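Pol iota at 10 nM preincubated 15 min with compounds at room temperature; reaction started with fluorescent substrate, 50 nM final. Fluorescence read kinetically at 0 and 10 min; buffer-only wells as negative control.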
FEN1 inh-1 = human FEN1 inhibition. P39748. Recombinant FEN1 flap cleavage, fluorescence, 15 min. Potency, µM (series often up to 114 µM), usual class: inhibitors. 390,000 compounds, 0.35% hits. AID 588795; further: nearly all actives have a fitted effect of over 65% in size
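Nuclease activity of 10 nM FEN1 was measured after 15 min of room-temperature exposure to titrated compounds, by adding 50 nM flap substrate and reading plates at 0 and 15 min.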
TDP1 block = TDP1 (human) enzyme inhibition | Q9NUW8 | recombinant TDP1, AlphaScreen DNA substrate cleavage | Potency, µM (titrated, usually from 130 µM), usual class: inhibitors | 350,000 compounds, 0.28% hits | AID 485290; further: nearly all actives have a fitted effect of over 40% in size
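E. coli-derived human Tdp1, 1 nM final. Cpd preinc 15 min RT; substrate 15 nM final, 5 min RT; AS bead mix 10 ug/ml final, 10 min RT. Signal loss = tyrosine-FITC cleavage. No-enzyme wells = max signal.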
TbPGK inh = blocks T. brucei phosphoglycerate kinase. TbPGK coupled GAPDH assay, Kinase-Glo luminescence. Potency, µM (highest dose often 57.5 µM), most hits filed as inhibitors. shares compounds with Pol kappa inh-1. 500 compounds, 79% hits. AID 686980; further: nearly all actives have a fitted effect of over 65% in size
Pol iota confirm = Inhibitors of human DNA polymerase iota, confirmation; 1,500 compounds, 77% hits; shares compounds with Pol kappa inh-1; Pol iota primer extension, TAMRA/BHQ fluorescence; AID 720496; Potency, µM, most hits filed as inhibitors
Pol kappa inh-2 = Pol kappa (human) inhibition, cherry-pick confirmation | shares compounds with Pol eta inh-1 | purified Pol-kappa, fluorescent strand-displacement substrate | Potency, µM, most hits filed as inhibitors | 920 compounds, 76% hits | AID 720501
Pol eta inh-2 = confirmation of human DNA polymerase eta inhibitors; 2,600 compounds, 64% hits; Potency, µM, usual class: inhibitors; shares compounds with Pol eta inh-1; Pol eta primer extension, TAMRA/BHQ fluorescence, 10 min
FEN1 inh-2 = confirmation of human FEN1 inhibitors; 880 compounds, 79% hits; Potency, µM, hits mostly inhibitors; shares compounds with FEN1 inh-1; FEN1 flap cleavage, TAMRA/BHQ2 fluorogenic DNA substrate; AID 720498; further: nearly all actives have a fitted effect of over 60% in size
A number is an active result; n = inactive; u = inconclusive; x = not tested or not shown; [ ] = dose if it differs, or a comment. The call rests on the fitted dose curve; in most records, active means well fitted curve in the direction sought with a large enough effect; inconclusive means small, poorly fitted or top-dose-only effect, or another doubt; inactive means no such curve, though single readings can be large; an effect the other way counts as inactive or inconclusive.

SMILES	Pol kappa inh-1	Pol beta inh	Pol eta inh-1	POLI inh	FEN1 inh-1	TDP1 block	Pol iota confirm	Pol kappa inh-2	Pol eta inh-2	FEN1 inh-2	others
CC(NC1=CC(=O)c2cccnc2C1=O)C(O)c1ccccc1 (configuration not stated)	n	x	16µM	4.5µM	u	x	19	x	24	u
CCOC(=O)C1=C(COC(=O)/C=C/c2ccc(OC)cc2)NC(=O)NC1C (configuration not stated)	n	x	n	n	n	n	x	x	x	x
CCOc1ccc2c(ccc(/C=C/c3cc(C)c4cccnc4c3O)[n+]2C)c1	u	x	20µM	u	8.9µM	x	19	19	21	12
CSc1nc2nc(-c3cccs3)cc(C(F)(F)F)c2c(=O)[nH]1	n	n	n	n	n	n	x	x	x	x
N#CNC(=O)c1ccc(-n2cccc2/C=C2\NC(=O)N(CC(=O)Nc3cccc(F)c3)C2=O)cc1	x	x	x	x	x	x	30	13	43	34
COCCn1nnnc1CN(Cc1cc2cc(OC)c(OC)cc2[nH]c1=O)C1CCCC1	n	n	n	n	n	n	x	x	x	x
O=C(Nc1ccc(S(=O)(=O)Nc2nccs2)cc1)/C(=C/c1ccccc1Cl)NC(=O)c1ccccc1	n	n	u	n	u	n	x	x	u	x
CCN(CC)CCCNc1nc2cc(OC)c(OC)cc2c2nc(-c3ccccc3)nn12	u	11µM	u	7.9µM	13µM	n	38	x	x	6.7
Cc1cccc(N2NC(=O)/C(=C/c3ccc(-c4ccc(Cl)c(C(=O)O)c4)o3)C2=O)c1	35µM	25µM	6.3µM	3.5µM	u	11µM	34	x	17	x
COc1ccc(N(CC(=O)NCCSCc2ccco2)S(=O)(=O)c2ccccc2)cc1	n	n	n	n	n	n	x	x	x	x
N#CNC(=O)c1ccc(-n2cccc2/C=C2\NC(=O)N(CC(=O)Nc3ccc(Cl)cc3)C2=O)cc1	x	x	x	x	x	x	6.7	4.7	u	24
Cc1cc(C)n2nc(C(=O)N/N=C/c3c4ccccc4cc4ccccc34)nc2n1	n	u	u	n	45µM	x	67	x	u	u
COc1ccc(-n2c(C)nc3cc(C(=O)NC4CCCCCC4)ccc32)cc1	n	n	n	u	n	n	x	x	x	x
COc1ccc2c([N+](=O)[O-])c(Cl)[nH]c2c1	50µM	n	20µM	11µM	18µM	n	38	x	27	34
CCOc1ccc(S(=O)(=O)Nc2cc(SCC(=O)O)c(O)c3ccccc23)cc1	n	u	45µM	10µM	u	x	u	x	u	67
COc1cccc(C(=O)Nc2ccc3nc(SCc4ccc(C)cc4)sc3c2)c1	n	n	n	n	n	n	x	x	x	x
COc1cccc(C2c3c(ncn(-c4ccc(C(C)(C)C)cc4)c3=N)Oc3ccc4ccccc4c32)c1 (configuration not stated)	x	x	x	x	x	n	x	x	x	x
CC(C)C(C(=O)O)N1C(=O)/C(=C/c2ccc(Br)cc2)SC1=S (configuration not stated)	u	x	x	x	x	n	x	x	x	x
COc1cc(-c2nnc(SCc3cc(=O)oc4cc(O)c(O)cc34)o2)cc(OC)c1OC	1.1µM	0.89µM	0.71µM	1.1µM	40µM	x	2.4	x	1.1	38	TbPGK inh=0.92µM
CC(=O)Nc1sc2c(c1-c1nc3ccccc3s1)CN(C(C)C)CC2	50µM	x	u	13µM	6.3µM	n	24	17	x	11
Cc1ccc(C(=O)Nc2ccc(-c3nc4ccccc4[nH]3)cc2)cc1Br	x	x	x	x	x	x	67	x	u	60
CC(C)(C)n1ncc2c(=O)n(Cc3ccccc3-c3ccccc3)cnc21	n	x	x	n	n	x	x	x	x	x
Cc1cc(C)c2nc(-c3ccccn3)cc(C(=O)Nc3ccc(S(=O)(=O)Nc4onc(C)c4C)cc3)c2c1	u	u	8.9µM	8.9µM	u	40µM	21	x	8.5	x
Cc1ccc(OCC(=O)N(Cc2ccco2)Cc2ccc(C)o2)cc1	n	n	n	n	n	n	x	x	x	x
COc1cc(NC(=O)c2ccccc2F)c(OC)cc1NC(=O)CN1CCOCC1	n	n	n	n	n	n	x	x	x	x
SMILES	Pol kappa inh-1	Pol beta inh	Pol eta inh-1	POLI inh	FEN1 inh-1	TDP1 block	Pol iota confirm	Pol kappa inh-2	Pol eta inh-2	FEN1 inh-2	others
CCC1=NN2C(=N)/C(=C\c3ccc(OCc4cc(=O)n5nc(CC)sc5n4)c(OC)c3)C(=O)N=C2S1	32µM	4.5µM	8.9µM	u	50µM	40µM	19	x	17	38
O=C(Nc1ccc(Cl)cc1N1CCOCC1)C1CC1	n	n	n	n	n	n	x	x	x	x
COc1cccc(-n2c(SCc3cc(=O)oc4cc(O)c(O)cc34)nc3ccccc3c2=O)c1	32µM	3.2µM	3.2µM	7.9µM	50µM	n	7.5	x	12	27
O=C(CSc1nnnn1C1CC1)N1CCN(c2cccc(Cl)c2)CC1	n	x	n	n	n	n	x	x	x	x
Cc1c(CCC(=O)O)c(=O)oc2c(C)c3occ(-c4ccc(Br)cc4)c3cc12	n	n	18µM	n	n	x	34	x	u	u
Cc1ccc(NC(=O)CN2C(=O)N/C(=C\c3cccn3-c3ccc(C(=O)NC#N)cc3)C2=O)cc1	x	x	x	x	x	x	38	x	43	30
